AI-2 QS mod = Vibrio harveyi AI-2 quorum sensing modulation; Vibrio harveyi JMH597 AI-2 luminescence/OD600 ratio, 9 h; hits give low values; strain lacks LuxN and CqsS sensors; 0 = neutral-control median; activity change, % at 7.5 µM; 300,000 tested, 0.4% active; AID 2094; in the data active = activity change below about -75%, passing the limit was not always enough; inconclusive = no clear call, values can overlap the other calls;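 note: luminescence divided by OD600 gain over 9 h not by final OD600 alone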
PGC1a acetyl inh = modulators of PGC1a acetylation | U2OS PGC1a acetylation, AlphaScreen anti-acetyl-lysine; with virally co-expressed GCN5 acetyltransferase | inhibition, % at 15.6 µM | 350,000 tested, 0.17% active | AID 651687;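 active = every replicate shows inhibition of at least 40%; inconclusive = mean inhibition at least 40% but some replicate below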;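 note: 0% = neutral control wells and 100% = positive control wells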
Statin myotox sup = suppression of simvastatin myotoxicity | C2C12 myotubes + simvastatin, ATP luminescence, 48 h; scaled: DMSO 0, geranylgeraniol control 100 | rescue of ATP level, % at 7.49 µM | 330,000 tested, 0.78% active;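 active = mean ATP rescue above about 67%, or every replicate alone reaching that limit, limit read from the data, passing the limit was not always enough; inconclusive = no clear call, values can overlap the other calls; inactive = mean under the limit and some replicate under it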;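 note: myotubes were challenged with 10 µM simvastatin during compound exposure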
HIF act = HIF pathway transcriptional activation; U2OS HRE-luciferase reporter, luminescence; normalized: DMSO 0%, desferrioxamine 100%; activation, % at 7.5 µM (by protocol); 300,000 tested, 0.32% active;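 active = mean activation of at least 10% of the iron chelator positive control signal, with at least half of replicates also reaching 10%; inconclusive = mean and replicate majority disagree about reaching 10%; inactive = mean and most replicates under 10%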
Rce1 inh = blocks yeast Ras-converting enzyme; yeast membranes, quenched prenylated peptide cleavage fluorescence; Q03530; 290,000 tested, 0.27% active; AID 2563; calls only;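 active = fall in fluorescence gain of 50% or more versus controls, with final raw signal at or below 3038400; inconclusive = same 50% fall but final raw signal above 3038400; inactive = fall in fluorescence gain under 50%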;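 note: plate controls were neutral control wells for no effect and wells lacking membranes for full effect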
Target sequence (Q03530 whole entry, looked up): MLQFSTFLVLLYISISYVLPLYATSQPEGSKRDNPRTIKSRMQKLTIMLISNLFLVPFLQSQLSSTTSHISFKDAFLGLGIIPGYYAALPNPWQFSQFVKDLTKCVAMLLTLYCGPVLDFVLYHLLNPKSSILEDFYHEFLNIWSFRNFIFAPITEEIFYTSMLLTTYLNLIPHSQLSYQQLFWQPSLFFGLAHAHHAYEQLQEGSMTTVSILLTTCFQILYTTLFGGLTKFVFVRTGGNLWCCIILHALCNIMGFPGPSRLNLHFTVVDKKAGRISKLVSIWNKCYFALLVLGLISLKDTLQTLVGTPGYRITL
JMH597 growth rt = retest Vibrio harveyi JMH597 growth inhibition. shares compounds with AI-2 QS mod. 750 tested, 1% active. OD600 absorbance, 9 h; lacks LuxN and CqsS sensors. growth inhibition, % at 7.5 µM;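 active = every replicate shows growth inhibition above 50%; inconclusive = at least half, but not all, replicates pass that cutoff; inactive = fewer than half of replicates pass it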
BB721 lum counter = retest counter-screen: luminescence loss in constitutive-on quorum sensing strain BB721. shares compounds with AI-2 QS mod. Vibrio harveyi BB721 luminescence, 9 h. inhibition, % at 7.5 µM. 750 tested, 95% active. AID 2727;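 active = inhibition above about 80% in every replicate, not just on average, limit read from the data; inconclusive = at least half of replicates past the limit, but not all; inactive = fewer than half of replicates past the limit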
BB721 growth = retest Vibrio harveyi BB721 growth inhibition; 750 tested, 3% active; AID 2728; OD600 absorbance, 9 h; growth inhibition, % at 7.5 µM; shares compounds with AI-2 QS mod;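 active = every replicate shows growth inhibition above 50%; inconclusive = at least half but not all replicates above 50% inhibition; inactive = under half of replicates above 50% inhibition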
AI-2 QS JMH597 = Vibrio harveyi AI-2 signaling luminescence modulation – JMH597 strain, confirmation; inhibition, % at 7.5 µM; shares compounds with AI-2 QS mod; 750 tested, 97% active; Vibrio harveyi JMH597 AI-2 quorum sensing luminescence, 9 h; luxN and CqsS knockout, AI-2 only;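 active = every replicate shows more than 75% inhibition of signal versus neutral control wells; inconclusive = half to three quarters of replicates exceed 75% inhibition; inactive = fewer than half of replicates exceed 75% inhibition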
COX5a expr inh = reduces COX5a expression driven by PGC-1a in C2C12 myotubes; shares compounds with PGC1a acetyl inh; C2C12 myotubes PGC-1a adenovirus, COX5a qPCR; maximal activity, %; 45 tested, under 10 active; AID 743461;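 active = fitted dose curve reaching 40% activity at or below the highest valid dose tested; inconclusive = flat fit between 30% and 70%, or an unusable fit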
AID743468 = change in PGC-1a target gene PDK4 expression, dose response, C2C12 myotubes, RT-qPCR, cherry-pick | shares compounds with PGC1a acetyl inh | 45 tested, under 10 active | AID 743468 | PGC-1a adenovirus, PDK4 mRNA qPCR | PDK4 expression increase, % at 19.5 µM;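 active = fitted curve reaching a 40% PDK4 expression rise at or below the top valid tested dose; inconclusive = no clear call, values can overlap the other calls; inactive = the rest, including shifts the wrong way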
Starred values were filed as active, the others as inactive; i = inactive; ? = inconclusive; . = no result given. Shown are actives, neighbours in structure and some others; about 1.3% of the full set was active somewhere.

SMILES | AI-2 QS mod | PGC1a acetyl inh | Statin myotox sup | HIF act | Rce1 inh | JMH597 growth rt | BB721 lum counter | BB721 growth | AI-2 QS JMH597 | COX5a expr inh | AID743468
CO[C@@H]1CN(C)C(=O)c2cc(NC(=O)Nc3cccc(Cl)c3)ccc2OC[C@@H](C)N(C(=O)Nc2c(C)noc2C)C[C@@H]1C | . | -29.1 | 12.7 | . | . | . | . | . | . | . | .
COc1ccc2c3c(n(C)c2c1)[C@H](CO)N(Cc1ccccc1)CC31CN(C(=O)C2CC2)C1 | . | -19.0 | . | . | . | . | . | . | . | . | .
C[C@H]1CN([C@@H](C)CO)S(=O)(=O)c2ccc(-c3ccccc3)cc2O[C@@H]1CN(C)Cc1cccc(F)c1 | . | 48.1* | -45.8 | . | . | . | . | . | . | -51.5 | -20.0
Cc1ccc(S(=O)(=O)N(C)C[C@@H]2Oc3ccc(NS(=O)(=O)c4ccccc4)cc3CC(=O)N([C@H](C)CO)C[C@@H]2C)cc1 | . | -4.4 | 13.4 | . | . | . | . | . | . | . | .
O=C(COc1cccc(C(F)(F)F)c1)Nc1ccc2[nH]ncc2c1 | -78.8* | -8.2 | -9.5 | -0.8 | i | 10.6 | 87.1* | 1.6 | 91.1* | . | .
COc1ccccc1-c1ccc([C@@H]2[C@@H]3CN(S(=O)(=O)c4ccc(-c5ccccc5)cc4)C[C@H]2N3)cc1 | . | -56.0 | . | . | . | . | . | . | . | -33.7 | -43.9
O=c1cc(CSc2ccccn2)[nH]c(=O)[nH]1 | 15.7 | ? | . | -0.1 | i | . | . | . | . | -27.3 | -6.3
CN(C)S(=O)(=O)c1ccc(NC(=O)COC(=O)c2ccccn2)cc1 | -86.9* | 10.9 | -5.2 | -0.3 | i | -10.1 | 96.5* | 5.1 | 97.4* | . | .
CCC(C)NC(=O)Cn1c(=O)n(CCCC(=O)NCc2ccccc2Cl)c(=O)c2ccccc21 (configuration not stated) | 22.3 | 9.3 | 133.7* | 0.1 | . | . | . | . | . | . | .
C[C@@H]1CN([C@H](C)CO)C(=O)c2cc(NC(=O)c3ccccc3)ccc2O[C@@H](C)CCCCO[C@H]1CN(C)Cc1ccncc1 | . | 5.8 | 8.9 | . | . | . | . | . | . | . | .
CC1=C(Cl)C2=NS(=O)(=O)CCN2C=C1Cl | 17.0 | ? | . | 0.5 | ? | . | . | . | . | -23.1 | -0.2
COc1ccccc1C#Cc1ccc2c(c1)O[C@@H](CN(C)Cc1cccnc1)[C@H](C)CN([C@H](C)CO)S2(=O)=O | . | 43.2* | -48.1 | . | . | . | . | . | . | 11.3 | ?
CO[C@H]1CN(C)C(=O)c2cc(NC(=O)Nc3ccc(F)cc3)ccc2OC[C@H](C)NC[C@@H]1C | . | -1.4 | 4.5 | . | . | . | . | . | . | . | .
CCN1CCN(Cc2ccc(NC(=O)c3cc(NC(=O)c4cncc(-c5ccc(C#N)cc5)c4)cc(OC)c3)cc2C(F)(F)F)CC1 | 5.5 | 85.9* | -5.1 | -0.7 | i | . | . | . | . | -46.0 | 0.7
COc1cccc(S(=O)(=O)N2C[C@@H]3N[C@H](C2)C3c2ccc(-c3ccccc3OC)cc2)c1 (some centres not stated) | . | -11.6 | . | . | . | . | . | . | . | . | .
O=C(C[C@H]1CC[C@H](NC(=O)c2ccccc2)[C@@H](CO)O1)Nc1ccc(-c2ccccc2)cc1 | . | 5.1 | 20.7 | . | . | . | . | . | . | . | .
O=C(O)c1cccc(CSc2nnc(-c3cccnc3)o2)c1 | 19.4 | 0.9 | 0.4 | -1.3 | i | . | . | . | . | . | .
Nc1ncnc(NCc2ccc(F)cc2)c1[N+](=O)[O-] | 7.8 | 49.7* | . | 1.5 | i | . | . | . | . | -25.2 | 32.1
CCOc1cc(CNC2CCCC2)cc(Cl)c1OCc1ccc(F)cc1 | 10.7 | 78.4* | 7.7 | -47.3 | i | . | . | . | . | -27.0 | -9.3
O=C(Cc1cccnc1)N1CC(=O)N2[C@H](C1)[C@@H](c1ccc(/C=C/c3ccccc3)cc1)[C@@H]2CO | . | -5.8 | . | . | . | . | . | . | . | . | .
Cc1ccc(-c2c(C(=O)N/N=C/c3ccoc3)nnn2-c2nonc2N)cc1 | 16.1 | 1.8 | 0.9 | -0.2 | i | . | . | . | . | . | .
CC(=O)Cn1c(C(F)(F)F)nc2ccccc21 | 250.9 | -9.7 | 4.8 | -0.1 | i | . | . | . | . | . | .
O=C(Nc1ccc(-c2noc(CCc3ccccc3)n2)cc1)c1ccco1 | -81.4* | -0.2 | . | 1.0 | i | 50.1 | 90.6* | 92.9* | 93.4* | . | .
N#Cc1nc(-c2cccs2)oc1NCc1ccc(Cl)cc1 | -86.6* | -9.5 | . | 0.9 | i | 93.2* | 91.7* | 102.4* | 96.0* | . | .
C[C@@H]1CCCCO[C@@H](CN(C)Cc2ccccc2)[C@@H](C)CN([C@H](C)CO)C(=O)c2cc(NC(=O)CCCCCC(=O)Nc3ccccc3N)ccc2O1 | . | -6.7 | . | . | . | . | . | . | . | . | .
SMILES | AI-2 QS mod | PGC1a acetyl inh | Statin myotox sup | HIF act | Rce1 inh | JMH597 growth rt | BB721 lum counter | BB721 growth | AI-2 QS JMH597 | COX5a expr inh | AID743468
COc1ccc(Cc2nc(-c3ccccc3)no2)cc1 | -92.5* | 2.3 | 11.1 | 3.1 | i | 13.4 | 97.6* | -43.7 | 98.4* | . | .
Cc1noc(C)c1NC(=O)Nc1ccc2c(c1)C(=O)N([C@H](C)CO)C[C@H](C)[C@H](CN(C)S(=O)(=O)c1ccc(Cl)cc1)OCCCC[C@@H](C)O2 | . | 2.3 | . | . | . | . | . | . | . | . | .
O=C(/C=C/c1ccccc1)NCc1ccc2c(c1)OCO2 | -94.0* | -9.0 | 23.0 | -2.0 | i | -1.8 | 97.9* | 1.6 | 98.3* | . | .
CS(=O)c1nc(-c2ccc(Br)cc2)cc(-c2ccccc2)c1C#N (configuration not stated) | -2.9 | 90.7* | -4.2 | -4.3 | i | . | . | . | . | -38.4 | 11.5
C[C@H](CO)N1C[C@H](C)[C@@H](CN(C)C(=O)C2CCCCC2)Oc2cc(C#Cc3ccncc3)ccc2S1(=O)=O | . | ? | 6.7 | . | . | . | . | . | . | -21.2 | -1.6
O=C(/C=C/c1ccccc1)Nn1cnc2ccccc2c1=O | -88.0* | 1.3 | 2.2 | 0.4 | i | 18.7 | 98.2* | -1.2 | 99.0* | . | .
O=C(CN1C(=O)c2ccccc2C1=O)Nc1ccc(S(=O)(=O)NCC2CCCO2)cc1 (configuration not stated) | -91.1* | -4.4 | 8.6 | . | i | -8.9 | 96.1* | -31.9 | 97.4* | . | .
Cc1cc(=O)oc2cc(OCC3CC(c4ccc(Br)cc4)=NO3)ccc12 (configuration not stated) | . | 2.0 | 23.1 | -0.3 | . | . | . | . | . | . | .
CCCC(=O)N1CC2(C1)CN(Cc1nccs1)[C@@H](CO)c1[nH]c3cc(OC)ccc3c12 | . | 8.2 | . | . | . | . | . | . | . | . | .
Cc1noc(C)c1NC(=O)N(C)C[C@H]1Oc2ccc(NC(=O)Cc3cn(C)c4ccccc34)cc2C(=O)N([C@@H](C)CO)C[C@H]1C | . | -9.0 | -3.9 | . | . | . | . | . | . | . | .
Cc1cccc(-n2nnc(C(=O)N3CCc4ccccc4C3)c2N)c1 | -81.9* | . | . | 2.2 | i | 38.8 | 92.4* | ? | 94.7* | . | .
COc1ccc(S(=O)(=O)N(C)C[C@H]2OCCCC[C@H](C)Oc3ccc(NC(=O)CCC(F)(F)F)cc3C(=O)N([C@H](C)CO)C[C@@H]2C)cc1 | . | 5.3 | . | . | . | . | . | . | . | . | .
CC(C)C#Cc1ccc2c(c1)O[C@H](CN(C)C(=O)C1CCC1)[C@@H](C)CN([C@@H](C)CO)S2(=O)=O | . | 5.5 | 1.5 | . | . | . | . | . | . | . | .
CC[C@H](C)[C@H](NC(=O)c1ccc(Cl)cc1)C(=O)OCC(=O)c1ccc2c(c1)NC(=O)CO2 | 17.5 | ? | -0.6 | 0.3 | i | . | . | . | . | -16.4 | 5.1
Cc1nc2ccccn2c1C(=O)/C=C/c1ccc(F)cc1 | 15.4 | ? | 23.5 | 6.3 | i | . | . | . | . | -22.9 | 6.0
